The values that follow come from PubChem BioAssay (NCATS).

Structures are written as SMILES. “And” between values parts separate entries of the source, which are not always exact repeats. Identical values can stand only once. Results filed as inconclusive are left out. Where a call stands in place of a potency, no number is given. The source made the active and inactive calls. Calls come from the whole dose curve; as a rule, active = well fitted curve in the direction sought with a large enough effect; inconclusive = small, poorly fitted or top-dose-only effect, or another doubt; inactive = no such curve, though single readings can be large; an effect the other way counts as inactive or inconclusive.
Potency is the fitted concentration of half-maximal effect.

A short description of the first assay: qHTS of pediatric cancer cell lines to identify multiple opportunities for drug repurposing: Primary screen for RD cells (AID 1347104). Note: nearly all actives have a fitted effect of over 55% in size. The following applies: RD rhabdomyosarcoma viability, CellTiter-Glo luminescence, 48 h; series mostly up to 46 µM. In a few lines: (§1)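 Primary screen of approved and investigational compounds on cells in growth media at 37 degrees C, 5% CO2. MIPE set at 11-point and NPC set at 8-point dilutions; viability scored by ATP-based luminescence at 48 hours.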
On to `CCc1nc(N)nc(N)c1-c1ccc(Cl)cc1`, for which the Potency was 10.6 µM (active) and 18.7 µM (active). Turning to `Cc1ncc([N+](=O)[O-])n1CC(C)O` (stereo unspecified), the Potency result is “inactive”. Consider `CCOC(=O)C1=C[C@@H](OC(CC)CC)[C@H](NC(C)=O)[C@@H](N)C1`, for which the Potency entry is “inactive”. As to `Cc1cccc(-c2[nH]ncc2-c2ccc3ncccc3n2)n1`, the Potency result was “inactive”.

As to `Cc1nccn1CC1CCc2c(c3ccccc3n2C)C1=O` (stereo unspecified), the Potency entry is “inactive”.

For the compound `Cc1cc(O)c2c(c1)C(=O)c1cc(O)cc(O)c1C2=O`, the Potency result is “inactive”.

For the compound `N=C(N=C(N)N)N1CCOCC1`, the Potency entry is “inactive”.

Consider `CCC(C)(Oc1ccc(C2(c3ccc(OC(C)(CC)C(=O)O)cc3)CCCCC2)cc1)C(=O)O` (stereo unspecified), for which the Potency entry is “inactive”. Consider `Cc1nc(-c2ccc(OCC(C)C)c(C#N)c2)sc1C(=O)O`, for which the Potency entry is “inactive”. As for `C=C(c1ccc(C(=O)O)cc1)c1cc2c(cc1C)C(C)(C)CCC2(C)C`, the Potency entry is “inactive”. With `Cc1c(OCC(F)(F)F)ccnc1CS(=O)c1nc2ccccc2[nH]1` (stereo unspecified), the Potency result was “inactive”. With `S=c1nc[nH]c2nc[nH]c12`, the Potency entry was “inactive”. For the compound `CN(C)[C@@H](CCOc1cccc2ccccc12)c1ccccc1`, the Potency was 33.2 µM (active). As to `O=C1c2c(O)cc(O)cc2OC(c2ccc(O)c(O)c2)C1O` (stereo unspecified), the Potency result is “inactive”. The same measure, in the same setting: the same measure for `C[C@H](Cn1cnc2c(N)ncnc21)OCP(=O)(O)O`: “inactive”. Still for that read-out and setting: next, `O=C(NC(Cc1cc(=O)[nH]c2ccccc12)C(=O)O)c1ccc(Cl)cc1` (stereo unspecified): “inactive”. On to `O=Nc1c(-c2c(O)[nH]c3cc(Br)ccc23)[nH]c2ccccc12`, for which the Potency is 16.6 µM (active). Consider `COc1cc2c(N3CCN(C(=O)Nc4ccc(OC(C)C)cc4)CC3)ncnc2cc1OCCCN1CCCCC1`, for which the Potency is 26.4 µM (active) and 26.6 µM (active). Regarding `CCOC(=O)C(C)Oc1cccc2c(=O)n(CC(=O)Nc3ccc4c(c3)OCCO4)ccc12` (stereo unspecified), the Potency entry was “inactive”. `CNC[C@H](O)c1ccc(O)c(O)c1`: the Potency result is “inactive”.

For `O=C(CS(=O)Cc1ccco1)NCC=CCOc1cc(CN2CCCCC2)ccn1` (stereo unspecified), the Potency result is “inactive”. With `O=C(O)c1cccc(-c2noc(-c3ccccc3F)n2)c1`, the Potency result was “inactive”. On the same count and under the same terms, next, `O=C(O)CCNC(=O)c1ccc(N=Nc2ccc(O)c(C(=O)O)c2)cc1`: “inactive”; `COc1cc2c(cc1OC)C1CC(=O)C(CC(C)C)CN1CC2` (stereo unspecified): “inactive”. `COc1c(O)cc2c(c1O)[C@@H]1O[C@H](CO)[C@@H](O)[C@H](O)[C@H]1OC2=O`: the Potency result is “inactive”. As to `c1ccc2[nH]c(-c3cscn3)nc2c1`, the Potency result was “inactive”.

For the compound `O=C(NCCO[N+](=O)[O-])c1cccnc1`, the Potency entry was “inactive”.

The nature of another assay: qHTS of pediatric cancer cell lines to identify multiple opportunities for drug repurposing: Primary screen for MG 63 (6-TG R) cells (AID 1347105). Note: nearly all actives have a fitted effect of over 50% in size. The following applies: MG 63 (6-TG R) viability, CellTiter-Glo, 48 h; series mostly up to 46 µM. The method in brief: as §1
Background: In qHTS, concentration-response curves come from the screen itself.
In the case of `Cc1ncc([N+](=O)[O-])n1CC(C)O` (stereo unspecified), the Potency result was “inactive”. For the compound `O=c1oc2cc(O)ccc2s1`, the Potency entry is “inactive”. On the same count and under the same terms, next, `CCOC(=O)C1=C[C@@H](OC(CC)CC)[C@H](NC(C)=O)[C@@H](N)C1`: “inactive”; `Cc1cccc(-c2[nH]ncc2-c2ccc3ncccc3n2)n1`: “inactive”; `Cc1nccn1CC1CCc2c(c3ccccc3n2C)C1=O` (stereo unspecified): “inactive”. The same measure, in the same setting: next, `Cc1cc(O)c2c(c1)C(=O)c1cc(O)cc(O)c1C2=O`: “inactive”; `N=C(N=C(N)N)N1CCOCC1`: “inactive”. As to `Nc1nc(N)c(N=O)c(OCC2CCCCC2)n1`, the Potency is 11.8 µM (active).

Regarding `CCC(C)(Oc1ccc(C2(c3ccc(OC(C)(CC)C(=O)O)cc3)CCCCC2)cc1)C(=O)O` (stereo unspecified), the Potency result is “inactive”. On to `Cc1nc(-c2ccc(OCC(C)C)c(C#N)c2)sc1C(=O)O`, for which the Potency entry is “inactive”. Take `Cn1c(NCCN(CCO)CCCc2ccc([N+](=O)[O-])cc2)cc(=O)n(C)c1=O`: the Potency entry is “inactive”. In the case of `C=C(c1ccc(C(=O)O)cc1)c1cc2c(cc1C)C(C)(C)CCC2(C)C`, the Potency entry is “inactive”. Turning to `Cc1c(OCC(F)(F)F)ccnc1CS(=O)c1nc2ccccc2[nH]1` (stereo unspecified), the Potency result was “inactive”. As for `S=c1nc[nH]c2nc[nH]c12`, the Potency entry was “inactive”. Take `CN(C)[C@@H](CCOc1cccc2ccccc12)c1ccccc1`: the Potency entry was “inactive”.

Consider `O=C1c2c(O)cc(O)cc2OC(c2ccc(O)c(O)c2)C1O` (stereo unspecified), for which the Potency entry was “inactive”. As to `Cc1ccc(Nc2nccc(N(C)c3ccc4c(C)n(C)nc4c3)n2)cc1S(N)(=O)=O`, the Potency is 0.0668 µM (active).

In the case of `C[C@H](Cn1cnc2c(N)ncnc21)OCP(=O)(O)O`, the Potency entry is “inactive”.

As for `O=C(NC(Cc1cc(=O)[nH]c2ccccc12)C(=O)O)c1ccc(Cl)cc1` (stereo unspecified), the Potency result was “inactive”.

Take `COC1=C(OC)C(=O)C(CCCCCCCCCCO)=C(C)C1=O`: the Potency result is “inactive”. As to `O=Nc1c(-c2c(O)[nH]c3cc(Br)ccc23)[nH]c2ccccc12`, the Potency was 18.7 µM (active).

Consider `COc1cc2c(N3CCN(C(=O)Nc4ccc(OC(C)C)cc4)CC3)ncnc2cc1OCCCN1CCCCC1`, for which the Potency entry is “inactive”. Same read-out and setting: the same measure for `CCOC(=O)C(C)Oc1cccc2c(=O)n(CC(=O)Nc3ccc4c(c3)OCCO4)ccc12` (stereo unspecified): “inactive”; for `CC[C@]1(O)C[C@H]2CN(CCc3c([nH]c4ccccc34)[C@@](C(=O)OC)(c3cc4c(cc3OC)N(C=O)[C@H]3[C@@](O)(C(=O)OC)[C@H](OC(C)=O)[C@]5(CC)C=CCN6CC[C@]43[C@@H]65)C2)C1`: 0.0335 µM (active).

For `CNC[C@H](O)c1ccc(O)c(O)c1`, the Potency result was “inactive”.

In the case of `O=C(CS(=O)Cc1ccco1)NCC=CCOc1cc(CN2CCCCC2)ccn1` (stereo unspecified), the Potency entry was “inactive”.

In the case of `O=c1ccc2ccc(O)c(O)c2o1`, the Potency result was “inactive”. For `O=C(O)c1cccc(-c2noc(-c3ccccc3F)n2)c1`, the Potency result was “inactive”. Still for that read-out and setting: the same measure for `Cc1cccc(CN2CCN(C(c3ccccc3)c3ccc(Cl)cc3)CC2)c1` (stereo unspecified): “inactive”; for `O=C(O)CCNC(=O)c1ccc(N=Nc2ccc(O)c(C(=O)O)c2)cc1`: “inactive”. Take `COc1cc2c(cc1OC)C1CC(=O)C(CC(C)C)CN1CC2` (stereo unspecified): the Potency result was “inactive”.

With `Nc1nc(Cl)nc2c1ncn2[C@H]1C[C@H](O)[C@@H](CO)O1`, the Potency was 29.6 µM (active). `COc1c(O)cc2c(c1O)[C@@H]1O[C@H](CO)[C@@H](O)[C@H](O)[C@H]1OC2=O`: the Potency result was “inactive”. For the compound `O=C(NCCO[N+](=O)[O-])c1cccnc1`, the Potency result was “inactive”.
